ChEMBL document CHEMBL3988442, “University of Dundee, Small-Polar-MMV Screening Library” (2021)
For some assays here: Potency and affinity values are given separately.

Tests used:
Set-up in all cases: scale not given: direction of the effect not stated beside the values
[1] = biological target: Protein translocase subunit SecA (Escherichia coli (strain K12)) (UniProt P10408); assay: Assay to Identify E. coli SecA ATPase Inhibitors; format: functional; details: 30 µM
[2] = biological target: T1, Ubiquitin-activating enzyme e1, putative (Leishmania donovani (strain BPK282A1)) (UniProt E9BSI1); assay: Leishmania donovani Ubiquitin Activating Enzyme (LdE1); format: functional; details: 30 µM
T1 sequence (whole entry): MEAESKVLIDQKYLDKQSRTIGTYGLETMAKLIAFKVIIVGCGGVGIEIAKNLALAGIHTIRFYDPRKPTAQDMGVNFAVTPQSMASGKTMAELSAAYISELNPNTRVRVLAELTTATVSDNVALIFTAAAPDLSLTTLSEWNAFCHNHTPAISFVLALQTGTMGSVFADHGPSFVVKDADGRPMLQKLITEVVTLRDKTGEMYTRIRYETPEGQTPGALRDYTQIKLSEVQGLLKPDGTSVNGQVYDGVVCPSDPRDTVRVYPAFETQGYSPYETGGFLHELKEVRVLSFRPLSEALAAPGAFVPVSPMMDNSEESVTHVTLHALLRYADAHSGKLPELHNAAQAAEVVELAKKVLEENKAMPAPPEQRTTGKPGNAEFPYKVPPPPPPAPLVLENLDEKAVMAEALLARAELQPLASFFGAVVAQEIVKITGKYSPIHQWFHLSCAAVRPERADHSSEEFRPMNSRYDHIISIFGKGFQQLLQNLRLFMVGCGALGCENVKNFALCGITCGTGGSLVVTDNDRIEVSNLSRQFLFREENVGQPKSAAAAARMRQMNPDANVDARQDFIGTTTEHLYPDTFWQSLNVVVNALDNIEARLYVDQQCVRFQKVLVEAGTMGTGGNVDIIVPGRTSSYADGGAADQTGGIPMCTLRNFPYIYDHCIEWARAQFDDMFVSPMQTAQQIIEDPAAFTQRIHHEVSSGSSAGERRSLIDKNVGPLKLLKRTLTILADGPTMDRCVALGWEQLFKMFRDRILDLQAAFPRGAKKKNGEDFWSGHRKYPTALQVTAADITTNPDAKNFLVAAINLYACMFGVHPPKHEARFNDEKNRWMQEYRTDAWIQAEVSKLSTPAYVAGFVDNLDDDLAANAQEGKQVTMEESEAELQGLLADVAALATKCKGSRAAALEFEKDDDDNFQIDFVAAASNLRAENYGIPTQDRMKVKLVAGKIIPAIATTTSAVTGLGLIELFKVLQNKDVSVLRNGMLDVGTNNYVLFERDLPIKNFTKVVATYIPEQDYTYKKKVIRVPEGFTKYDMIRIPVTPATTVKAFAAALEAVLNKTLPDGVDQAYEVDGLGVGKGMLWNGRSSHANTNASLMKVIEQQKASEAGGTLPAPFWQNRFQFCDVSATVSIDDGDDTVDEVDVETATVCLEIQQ

[3] = biological target: AMP-activated protein kinase, AMPK (Homo sapiens) (UniProt P54646+O43741+P54619+Q9UGJ0+Q9Y478+Q13131+Q9UGI9); assay: AMP-dependent Kinase enzyme assay. An in vitro enzyme assay that detects ADP turnover that is directly proportional to AMPK activity. This uses naive AMPK that is activated during the assay with MK-8722; format: functional; details: 30 µM
[4] = biological target: Sialic acid-binding Ig-like lectin 9 (Homo sapiens) (UniProt Q9Y336); assay: Hs-Siglec9 ALPHAscreen SOP 20170721; details: 10 µM
Chain of Sialic acid-binding Ig-like lectin 9 (Homo sapiens) (Q9Y336 whole entry): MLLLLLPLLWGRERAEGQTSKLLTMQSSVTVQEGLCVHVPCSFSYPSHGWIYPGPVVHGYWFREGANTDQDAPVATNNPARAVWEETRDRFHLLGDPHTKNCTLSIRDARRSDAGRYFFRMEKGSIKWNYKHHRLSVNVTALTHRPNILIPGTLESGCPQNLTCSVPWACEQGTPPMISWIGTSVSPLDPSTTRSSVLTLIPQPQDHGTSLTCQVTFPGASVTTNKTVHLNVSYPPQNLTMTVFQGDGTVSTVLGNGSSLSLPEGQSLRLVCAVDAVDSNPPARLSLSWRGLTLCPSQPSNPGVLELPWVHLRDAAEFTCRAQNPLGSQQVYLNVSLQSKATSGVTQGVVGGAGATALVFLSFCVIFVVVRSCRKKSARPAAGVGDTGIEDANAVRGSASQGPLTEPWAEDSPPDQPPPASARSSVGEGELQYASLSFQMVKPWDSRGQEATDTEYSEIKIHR

Trypanosoma cruzi = assay: Trypanosoma cruzi phosphomannomutase and mannose-1-phosphate guanylyltransferase assay; format: functional; details: 10 µM
[5] = biological target: T2, Arginase-2, mitochondrial (Homo sapiens) (UniProt P78540); assay: in vitro enzyme assay to detect the production of urea directly proportional to the activity of Arginase II; format: functional; details: 33.3 µM; also: in the data most compounds retested in dose-response had high values
T2 sequence (whole entry): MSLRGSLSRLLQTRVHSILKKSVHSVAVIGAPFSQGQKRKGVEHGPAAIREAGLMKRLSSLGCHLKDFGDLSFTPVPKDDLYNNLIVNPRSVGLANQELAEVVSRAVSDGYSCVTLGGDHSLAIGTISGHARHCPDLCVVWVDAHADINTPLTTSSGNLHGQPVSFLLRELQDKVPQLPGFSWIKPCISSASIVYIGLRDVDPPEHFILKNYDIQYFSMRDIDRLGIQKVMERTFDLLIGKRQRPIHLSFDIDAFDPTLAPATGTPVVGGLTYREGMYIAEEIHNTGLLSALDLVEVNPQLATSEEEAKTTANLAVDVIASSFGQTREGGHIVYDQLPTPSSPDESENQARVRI

[6] = biological target: T3, Proteasome subunit beta (Trypanosoma cruzi) (UniProt O96673); assay: Trypanosoma cruzi proteasome chymotrypsin-like activity (TcProtChymo) assay.; also: in the data most compounds retested in dose-response had high values; format: functional; details: 9.37 µM
T3 sequence (whole entry): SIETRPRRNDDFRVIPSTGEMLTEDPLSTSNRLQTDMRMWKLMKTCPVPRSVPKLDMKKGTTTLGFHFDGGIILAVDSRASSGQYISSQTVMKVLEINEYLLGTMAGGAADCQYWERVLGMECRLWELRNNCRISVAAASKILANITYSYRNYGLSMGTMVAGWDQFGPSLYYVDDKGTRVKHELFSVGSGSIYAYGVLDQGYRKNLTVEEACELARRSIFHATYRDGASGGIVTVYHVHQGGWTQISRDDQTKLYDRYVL

Homo sapiens = species on record: Homo sapiens; assay: To identify inhibition of the IFN signalling (Jak-Stat) pathway via expression of an eGFP reporter gene under the control of an IFN-stimulated response element (ISRE) containing MxA promoter.; format: functional; details: 30 µM
[7] = biological target: T4, Tyrosyl-tRNA synthetase, putative (Trypanosoma cruzi (strain CL Brener)) (UniProt Q4DSP6); assay: Trypanosoma cruzi tyrosyl tRNA synthetase (TcYRS) _High Tyrosine SOP; format: functional; details: 30 µM; also: in the data most compounds retested in dose-response had high values
T4 sequence (whole entry): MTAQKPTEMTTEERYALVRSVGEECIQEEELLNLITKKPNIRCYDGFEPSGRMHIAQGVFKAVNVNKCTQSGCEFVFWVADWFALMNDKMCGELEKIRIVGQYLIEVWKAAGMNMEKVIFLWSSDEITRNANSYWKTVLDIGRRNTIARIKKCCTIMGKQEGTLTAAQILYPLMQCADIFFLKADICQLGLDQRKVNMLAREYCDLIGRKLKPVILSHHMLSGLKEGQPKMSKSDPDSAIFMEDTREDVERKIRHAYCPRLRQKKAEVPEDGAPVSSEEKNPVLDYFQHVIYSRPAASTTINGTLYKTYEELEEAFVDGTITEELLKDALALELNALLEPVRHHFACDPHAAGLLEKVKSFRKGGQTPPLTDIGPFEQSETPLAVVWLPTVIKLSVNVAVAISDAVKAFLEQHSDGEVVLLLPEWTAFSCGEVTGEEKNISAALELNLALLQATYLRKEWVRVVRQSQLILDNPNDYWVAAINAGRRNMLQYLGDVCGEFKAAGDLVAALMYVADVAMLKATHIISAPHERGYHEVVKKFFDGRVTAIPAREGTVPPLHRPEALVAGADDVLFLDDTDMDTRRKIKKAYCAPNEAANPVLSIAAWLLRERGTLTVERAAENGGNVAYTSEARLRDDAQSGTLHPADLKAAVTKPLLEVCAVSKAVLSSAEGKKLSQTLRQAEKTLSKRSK

[8] = biological target: T4, Tyrosyl-tRNA synthetase, putative (Trypanosoma cruzi (strain CL Brener)); assay: Trypanosoma cruzi tyrosyl tRNA synthetase (TcYRS) SOP; format: functional; details: 30 µM
[9] = biological target: Chromo domain-containing protein 1 (Saccharomyces cerevisiae (strain ATCC 204508 / S288c) (Baker's yeast)) (UniProt P32657); assay: ScCHD-1 Enzyme Inhibition Assay; format: functional; details: 30 µM; also: in the data most compounds retested in dose-response had high values
Chain of Chromo domain-containing protein 1 (Saccharomyces cerevisiae (strain ATCC 204508 / S288c) (Baker's yeast)) (P32657 whole entry, the tested form may be a part): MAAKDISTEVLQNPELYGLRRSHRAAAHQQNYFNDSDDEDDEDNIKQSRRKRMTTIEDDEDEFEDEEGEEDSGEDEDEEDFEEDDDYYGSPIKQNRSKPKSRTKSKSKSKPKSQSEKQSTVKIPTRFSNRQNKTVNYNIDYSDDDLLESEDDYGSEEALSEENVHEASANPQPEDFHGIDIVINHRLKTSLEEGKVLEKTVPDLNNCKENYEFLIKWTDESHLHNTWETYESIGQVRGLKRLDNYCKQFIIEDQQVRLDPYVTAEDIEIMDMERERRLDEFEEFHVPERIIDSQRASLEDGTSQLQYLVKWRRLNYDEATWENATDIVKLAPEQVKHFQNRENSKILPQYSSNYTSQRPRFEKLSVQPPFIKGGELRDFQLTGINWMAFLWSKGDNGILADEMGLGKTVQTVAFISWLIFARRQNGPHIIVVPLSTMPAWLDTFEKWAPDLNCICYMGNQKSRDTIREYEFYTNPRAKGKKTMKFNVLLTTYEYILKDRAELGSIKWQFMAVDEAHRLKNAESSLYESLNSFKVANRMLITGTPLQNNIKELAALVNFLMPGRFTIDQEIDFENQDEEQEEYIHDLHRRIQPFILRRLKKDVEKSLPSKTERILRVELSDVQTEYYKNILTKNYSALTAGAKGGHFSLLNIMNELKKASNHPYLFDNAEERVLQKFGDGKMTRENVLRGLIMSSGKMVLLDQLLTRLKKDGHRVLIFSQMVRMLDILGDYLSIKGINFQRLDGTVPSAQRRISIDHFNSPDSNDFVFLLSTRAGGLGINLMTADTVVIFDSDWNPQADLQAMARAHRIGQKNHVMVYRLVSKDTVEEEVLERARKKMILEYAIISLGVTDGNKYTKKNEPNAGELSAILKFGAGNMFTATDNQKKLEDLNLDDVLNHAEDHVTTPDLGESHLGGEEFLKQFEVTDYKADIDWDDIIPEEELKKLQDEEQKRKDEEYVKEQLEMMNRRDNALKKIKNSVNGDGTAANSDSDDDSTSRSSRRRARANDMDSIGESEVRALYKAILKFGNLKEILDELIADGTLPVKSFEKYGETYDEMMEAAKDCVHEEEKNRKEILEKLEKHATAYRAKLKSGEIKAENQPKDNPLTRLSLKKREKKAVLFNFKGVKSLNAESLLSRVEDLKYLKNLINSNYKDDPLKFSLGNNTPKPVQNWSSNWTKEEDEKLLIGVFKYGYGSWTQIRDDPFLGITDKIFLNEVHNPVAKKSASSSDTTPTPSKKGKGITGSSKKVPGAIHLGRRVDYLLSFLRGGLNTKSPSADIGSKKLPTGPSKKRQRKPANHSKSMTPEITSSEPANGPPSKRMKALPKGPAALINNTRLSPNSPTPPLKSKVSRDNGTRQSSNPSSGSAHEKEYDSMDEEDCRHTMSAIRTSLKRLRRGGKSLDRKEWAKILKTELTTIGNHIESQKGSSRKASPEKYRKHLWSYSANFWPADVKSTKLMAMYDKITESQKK

Chain of Protein translocase subunit SecA (Escherichia coli (strain K12)) (P10408 whole entry): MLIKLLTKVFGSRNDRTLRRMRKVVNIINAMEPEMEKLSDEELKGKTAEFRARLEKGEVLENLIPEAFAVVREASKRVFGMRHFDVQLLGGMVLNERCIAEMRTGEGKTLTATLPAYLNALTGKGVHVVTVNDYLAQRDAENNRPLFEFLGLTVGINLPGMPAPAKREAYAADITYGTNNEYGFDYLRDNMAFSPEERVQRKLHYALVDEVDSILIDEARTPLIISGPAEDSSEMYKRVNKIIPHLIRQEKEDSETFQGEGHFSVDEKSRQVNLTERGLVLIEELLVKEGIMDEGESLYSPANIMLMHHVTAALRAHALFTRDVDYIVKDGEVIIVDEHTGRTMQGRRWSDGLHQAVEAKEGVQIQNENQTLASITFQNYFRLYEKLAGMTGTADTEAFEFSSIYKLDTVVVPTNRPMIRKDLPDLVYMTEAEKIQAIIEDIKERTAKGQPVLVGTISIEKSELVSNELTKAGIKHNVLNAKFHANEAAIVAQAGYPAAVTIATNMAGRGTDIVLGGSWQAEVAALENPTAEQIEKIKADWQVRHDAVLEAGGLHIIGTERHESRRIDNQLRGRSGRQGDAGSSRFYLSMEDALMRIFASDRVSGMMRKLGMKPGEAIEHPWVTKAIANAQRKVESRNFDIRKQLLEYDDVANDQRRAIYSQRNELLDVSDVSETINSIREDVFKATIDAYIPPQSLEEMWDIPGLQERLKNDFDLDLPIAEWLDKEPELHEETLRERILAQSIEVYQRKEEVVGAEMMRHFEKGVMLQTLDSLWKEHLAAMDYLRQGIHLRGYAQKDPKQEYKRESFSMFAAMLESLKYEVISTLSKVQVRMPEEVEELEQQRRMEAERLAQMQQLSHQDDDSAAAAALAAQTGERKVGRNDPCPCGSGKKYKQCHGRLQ

Compound	Percent Effect [1] [%]	Percent Effect [2] [%]	Percent Effect [3] [%]	Percent Effect [4] [%]	Percent Effect (Trypanosoma cruzi) [%]	Percent Effect [5] [%]	Percent Effect [6] [%]	Percent Effect (Homo sapiens) [%]	Percent Effect [7] [%]	Percent Effect [8] [%]	Percent Effect [9] [%]
Cc1cnc(C(=O)N(CCN(C)C)Cc2ccc(Cl)cc2)cn1	-0.752	20.8	5.67	9.21	4.37	9.71	15.3	-3.66	4.21	10.3	-4.76
O=C(CCc1ccccc1)NCC1CCN(Cc2ccsc2)CC1	-2.4	13	4.5	-9.22	-5.62	7.1	15.3	20.5	2.12	8.97	-8.15
CCc1noc(C(C)N2CCN(c3ccc(C#N)cc3F)CC2)n1 (configuration not stated)	-1.97	5.26	2.6	-3.73	7.89	-8.28	21.2	-24.1	6.38	13	-4.69
CC(C)=CCN(C)C1CCCN(Cc2noc(C)n2)C1 (configuration not stated)	-2.36	18.9	22.7	-3.99	-3.06	1.29	9.7	15.7	1.98	13.4	-3.38
CN(Cc1ccc(F)cc1)CC1(O)CCN(C(=O)c2ccccc2)C1 (configuration not stated)	-1.26	4.05	9.4	2.19	-8.1	1.16	9.98	15.7	2.15	6.49	13.1
CCc1nc(C2CCCN2Cc2nc3ccccc3o2)no1 (configuration not stated)	-0.183	2.6	6.37	9.09	1.67	2.74	2.67	-1.25	-2.86	0	2.53
CCOCCCNC(=O)c1nn(CC)cc1Cl	-0.389	14.7	-2.38	-8.09	3.14	-8.28	12.8	18.8	5.29	12.8	-10.4
O=C(NCC1(N2CCOCC2)CCSC1)Nc1ccc(F)cc1 (configuration not stated)	0.856	5.41	-4.15	1.34	0.193	-2.86	17.9	-10.2	5.82	9.76	-1.18
Cc1ccc(Nc2nccc(C3CCCN(CC(=O)N(C)C)C3)n2)nc1 (configuration not stated)	-5.52	5.33	-1.77	6.73	5.51	-6.76	13.8	-1.72	11.7	19.2	-2.77
COC(=O)CN1CC(c2nc(Cc3ccccc3)no2)C1	-5.1	13.7	-3.81	14.3	2.35	2.27	11.9	12.4	8.6	15	-6.9
CNc1cc2c(nn1)CCN(C(=O)c1ccoc1)C2	-0.747	7.79	7.77	-6.29	-1.27	4	16.6	27	1.91	-25.9	-15
COCC1CN(C(=O)COc2ccccc2)Cc2cn(C)nc21 (configuration not stated)	1.54	-2.6	1.75	4.23	-2.27	-8.39	1.39	9.62	-5.29	-1.28	-6.88
Cc1ccc(NC2CCN(C(=O)Cc3csc(C)n3)CC2)nn1	-0.935	21.6	-5.18	-3.82	-8.02	1.2	18.6	4.91	7.39	16.1	-4.45
Cc1cc(C)c(CNC(=O)N2CCN(c3cnccn3)CC2)c(=O)[nH]1	-7.87	18.4	-1.35	2.54	6.96	-1.53	12.2	11.3	3.43	9.76	-9.64
Cc1nnc(CCNC2CCN(c3ncnc4c(C)csc34)CC2)s1	-3.21	7.79	3.06	11	7.77	-2.76	12.8	40.2	8.6	16.1	-8.66
Cc1cc(C(=O)N2CCc3nnc(N(C)C)cc3C2)c(C)n1C1CC1	-2.94	3.8	-0.0334	0.611	-0.513	4.52	16.1	14	8.33	10.1	-3.64
Cc1ccc(CN2CCCC3(COCCN(Cc4c[nH]nn4)C3)C2)o1 (configuration not stated)	-2.92	2.67	3.3	8.61	0.965	-22.8	0.855	4.18	7.29	10	-3.22
CC(C)(C)NC(=O)C1CSCN1S(=O)(=O)c1ccc(F)cc1 (configuration not stated)	-1.95	6.33	3.86	-0.312	-4	-4.52	15.4	21.8	7.29	20.2	-14.6
COC(=O)c1sccc1NC(=O)C1CCCN1C(=O)c1ccco1 (configuration not stated)	-0.782	-15.3	13.2	-14.9	-8.84	-3.53	20.4	1.28	-3.16	2.56	-2.51
CCn1nnc2c1C(COC)CN(Cc1cccs1)C2 (configuration not stated)	-2.49	5.41	4.39	6.4	4.69	1.67	12.3	-4.92	4.95	8.54	-4.09
CN(C(=O)C1CSCN1S(=O)(=O)c1ccc(F)cc1)C1CC1 (configuration not stated)	-6.46	0	-0.918	1.18	-5.57	-2.73	6.27	-19.6	3.23	11.1	0.714
COc1cc(CNCc2c(C)nn(C)c2N(C)C)ccc1C	-4.67	-5.41	-13.7	2.96	1.98	-6.41	3.06	-2.21	5.42	1.24	0.104
